Results from PubChem BioAssay (NCI).
The panel holds about 79,000 compounds, 15% with a hit somewhere; the sample as a whole holds those more often. Unmarked numbers belong to inactive results. Calls of active or inactive are those of the source. No stated cut-off is given here; in the data, active means growth inhibition above about 70%; inactive means the rest.

What was measured:
[1] = NCI Yeast Anticancer Drug Screen. Data for the rad52 strain (AID 147);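 further: 0% = growth of vehicle-treated control cultures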; settings: S. cerevisiae rad52 mutant growth inhibition, active compounds read high
In short: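 Vehicle-treated cultures served as the reference for growth inhibition of compound-exposed yeast bearing a DNA repair mutation.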

[2] = NCI Yeast Anticancer Drug Screen. Data for the wt1 strain (AID 149);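 further: 0% = growth of vehicle-treated wt1 cultures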; settings: S. cerevisiae wt1 strain (SPY 50644) growth inhibition, active compounds read high
In short: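 Yeast wt1 strain exposed to compounds; growth inhibition measured relative to vehicle-treated controls.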

[3] = NCI Yeast Anticancer Drug Screen. Data for the rad50EPP+ strain (AID 151);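 further: 0% = growth of vehicle-treated control cultures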; settings: S. cerevisiae rad50 mutant strain, active compounds read high
In short: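 In this screen, rad50EPP+ yeast were exposed to compounds. Growth inhibition was scored against vehicle-treated controls.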

[4] = NCI Yeast Anticancer Drug Screen. Data for the mgt1 strain (AID 153); settings: S. cerevisiae mgt1 mutant growth inhibition, active compounds read high
In short: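 mgt1 strain exposed; growth vs vehicle control recorded as inhibition.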

[5] = NCI Yeast Anticancer Drug Screen. Data for the rad50 strain (AID 155);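 further: 0% = growth of vehicle-only cultures of the same strain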; settings: S. cerevisiae rad50 strain growth inhibition, active compounds read high
In short: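 Yeast carrying a defined DNA repair defect were exposed to test compounds, and growth was compared with vehicle-treated controls to give percent inhibition.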

[6] = NCI Yeast Anticancer Drug Screen. Data for the mec2-1 strain (AID 157); settings: S. cerevisiae mec2-1 strain, active compounds read high
In short: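 Vehicle-treated cultures served as reference for growth inhibition of compound-exposed mec2-1 yeast.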

[7] = NCI Yeast Anticancer Drug Screen. Data for the rad14 strain (AID 159);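 further: 0% = growth of vehicle-treated control cultures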; settings: S. cerevisiae rad14 strain growth inhibition, active compounds read high
In short: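 Yeast cells carrying a defined DNA-repair defect were exposed to compounds, and growth inhibition was calculated relative to vehicle-treated control cultures.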

[8] = NCI Yeast Anticancer Drug Screen. Data for the sgs1 mgt1 strain (AID 161);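 further: 0% = growth of cultures given vehicle only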; settings: S. cerevisiae sgs1 mgt1 strain, active compounds read high
In short: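 Mutant yeast exposed to compound; growth scored against vehicle-only wells.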

[9] = NCI Yeast Anticancer Drug Screen. Data for the CLN2oe strain (AID 163);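 further: 0% = growth of vehicle-only control cultures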; settings: S. cerevisiae CLN2oe strain, active compounds read high
In short: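 Inhibition relative to vehicle-treated yeast is reported. Cells: strain with genetic alteration in cell-cycle control, grown with compound.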

[10] = NCI Yeast Anticancer Drug Screen. Data for the cln2 rad14 strain (AID 165);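 further: 0% = growth equal to vehicle treated cultures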; settings: S. cerevisiae cln2 rad14 strain, active compounds read high
In short: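 Each compound was tested on cln2 rad14 yeast. Inhibition of growth was calculated against vehicle-exposed controls.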

[11] = NCI Yeast Anticancer Drug Screen. Data for the bub3 strain (AID 167); settings: S. cerevisiae bub3 mutant strain, active compounds read high
In short: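 Compounds were applied to a genetically altered yeast strain carrying a cell-cycle control defect. Growth inhibition was scored against vehicle-treated controls.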

[12] = NCI Yeast Anticancer Drug Screen. Data for the wt2 strain (AID 169);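 further: 0% = growth of vehicle-treated yeast cultures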; settings: S. cerevisiae wt2 strain growth inhibition, active compounds read high
In short: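 Inhibition of yeast growth was determined after compound treatment, normalised to controls receiving only vehicle.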

[13] = NCI Yeast Anticancer Drug Screen. Data for the mlh1 strain (AID 171);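 further: 0% = growth of vehicle-treated control cultures of the same strain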; settings: S. cerevisiae mlh1 strain growth inhibition, active compounds read high
In short: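 Vehicle-normalised growth inhibition of a repair- or checkpoint-altered yeast strain following compound treatment.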

[14] = NCI Yeast Anticancer Drug Screen. Data for the mlh1 rad18 strain (AID 175); settings: S. cerevisiae mlh1 rad18 strain growth inhibition, active compounds read high
In short: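 Vehicle-treated cultures served as the reference for growth inhibition in a yeast strain carrying DNA damage repair alterations exposed to each compound.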

[15] = NCI Yeast Anticancer Drug Screen. Data for the rad18 strain (AID 177); settings: S. cerevisiae rad18 mutant growth inhibition, active compounds read high
In short: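 Test articles were incubated with altered yeast defective in DNA damage repair. Results are given as inhibition of growth versus vehicle.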

[16] = at 5.0 µM (retest, dose inferred, filed as 0.5)
[17] = at 50.0 µM (retest, dose inferred, filed as 5.0)

Question: Which growth inhibition ([1]; at 1.2 µM) does the source give for `O=[N+]([O-])c1cc(S(=O)(=O)Nc2ccccc2)ccc1Nc1ccccc1` here?
Answer: The growth inhibition was 0%.

Question: What about the growth inhibition ([1]; at 3.7 µM) of the same molecule?
Answer: The growth inhibition was 13%.

Question: And the growth inhibition ([1]; at 11.0 µM)?
Answer: The growth inhibition was 95% (active).

Question: And the growth inhibition ([1]; at 33.0 µM)?
Answer: Its growth inhibition is 91% (active).

Question: What about the growth inhibition ([1]; at 100.0 µM) of the same molecule?
Answer: Its growth inhibition is 76% (active).

Question: What about the growth inhibition ([2]; at 1.2 µM) of the same molecule?
Answer: Its growth inhibition is -16%.

Question: And the growth inhibition ([2]; at 3.7 µM)?
Answer: Its growth inhibition is -19%.

Question: And the growth inhibition ([2]; at 11.0 µM)?
Answer: Its growth inhibition is 94% (active).

Question: What about the growth inhibition ([2]; at 33.0 µM) of the same molecule?
Answer: Its growth inhibition is 91% (active).

Question: What about the growth inhibition ([2]; at 100.0 µM) of the same molecule?
Answer: The growth inhibition was 81% (active).

Question: What about the growth inhibition ([3]; at 1.2 µM) of the same molecule?
Answer: Its growth inhibition is 2%.

Question: And the growth inhibition ([3]; at 3.7 µM)?
Answer: Its growth inhibition is 2%.

Question: What about the growth inhibition ([3]; at 11.0 µM) of the same molecule?
Answer: Its growth inhibition is 23%.

Question: And the growth inhibition ([3]; at 33.0 µM)?
Answer: Its growth inhibition is 19%.

Question: What about the growth inhibition ([3]; at 100.0 µM) of the same molecule?
Answer: The growth inhibition was 3%.

Question: And the growth inhibition ([4]; at 1.2 µM)?
Answer: The growth inhibition was -18%.

Question: What about the growth inhibition ([4]; at 3.7 µM) of the same molecule?
Answer: The growth inhibition was 11%.

Question: What about the growth inhibition ([4]; at 11.0 µM) of the same molecule?
Answer: Its growth inhibition is 89% (active).

Question: And the growth inhibition ([4]; at 33.0 µM)?
Answer: The growth inhibition was 92% (active).

Question: And the growth inhibition ([4]; at 100.0 µM)?
Answer: The growth inhibition was 82% (active).

Question: What about the growth inhibition ([5]; at 1.2 µM) of the same molecule?
Answer: Its growth inhibition is 11%.

Question: What about the growth inhibition ([5]; at 3.7 µM) of the same molecule?
Answer: The growth inhibition was 28%.

Question: And the growth inhibition [5, 16]?
Answer: Its growth inhibition is 51%.

Question: And the growth inhibition ([5]; at 11.0 µM)?
Answer: Its growth inhibition is 93% (active).

Question: And the growth inhibition ([5]; at 33.0 µM)?
Answer: Its growth inhibition is 89% (active).

Question: And the growth inhibition [5, 17]?
Answer: The growth inhibition was 94% (active).

Question: What about the growth inhibition ([5]; at 50.0 µM) of the same molecule?
Answer: Its growth inhibition is 80% (active).

Question: And the growth inhibition ([5]; at 100.0 µM)?
Answer: Its growth inhibition is 75% (active).

Question: What about the growth inhibition ([6]; at 1.2 µM) of the same molecule?
Answer: Its growth inhibition is 18%.

Question: And the growth inhibition ([6]; at 3.7 µM)?
Answer: Its growth inhibition is 19%.

Question: And the growth inhibition [6, 16]?
Answer: Its growth inhibition is 39%.

Question: What about the growth inhibition ([6]; at 11.0 µM) of the same molecule?
Answer: Its growth inhibition is 93% (active).

Question: And the growth inhibition ([6]; at 33.0 µM)?
Answer: The growth inhibition was 89% (active).

Question: What about the growth inhibition [6, 17] of the same molecule?
Answer: Its growth inhibition is 96% (active).

Question: What about the growth inhibition ([6]; at 50.0 µM) of the same molecule?
Answer: Its growth inhibition is 81.2% (active).

Question: What about the growth inhibition ([6]; at 100.0 µM) of the same molecule?
Answer: The growth inhibition was 78% (active).

Question: What about the growth inhibition ([7]; at 1.2 µM) of the same molecule?
Answer: Its growth inhibition is -26%.

Question: What about the growth inhibition ([7]; at 3.7 µM) of the same molecule?
Answer: Its growth inhibition is -29%.

Question: And the growth inhibition ([7]; at 11.0 µM)?
Answer: Its growth inhibition is 89% (active).

Question: And the growth inhibition ([7]; at 33.0 µM)?
Answer: The growth inhibition was 89% (active).

Question: What about the growth inhibition ([7]; at 100.0 µM) of the same molecule?
Answer: Its growth inhibition is 77% (active).

Question: And the growth inhibition [8, 16]?
Answer: Its growth inhibition is 2%.

Question: What about the growth inhibition [8, 17] of the same molecule?
Answer: Its growth inhibition is 91% (active).

Question: What about the growth inhibition ([8]; at 50.0 µM) of the same molecule?
Answer: The growth inhibition was 85.5% (active).

Question: What about the growth inhibition ([9]; at 1.2 µM) of the same molecule?
Answer: Its growth inhibition is 14%.

Question: And the growth inhibition ([9]; at 3.7 µM)?
Answer: The growth inhibition was -1%.

Question: And the growth inhibition ([9]; at 11.0 µM)?
Answer: The growth inhibition was 94% (active).

Question: And the growth inhibition ([9]; at 33.0 µM)?
Answer: The growth inhibition was 89% (active).

Question: What about the growth inhibition ([9]; at 100.0 µM) of the same molecule?
Answer: Its growth inhibition is 76% (active).

Question: And the growth inhibition [10, 16]?
Answer: The growth inhibition was 68%.

Question: What about the growth inhibition [10, 17] of the same molecule?
Answer: The growth inhibition was 91% (active).

Question: What about the growth inhibition ([10]; at 50.0 µM) of the same molecule?
Answer: The growth inhibition was 80.2% (active).

Question: And the growth inhibition ([11]; at 1.2 µM)?
Answer: The growth inhibition was 15%.

Question: What about the growth inhibition ([11]; at 3.7 µM) of the same molecule?
Answer: The growth inhibition was 40%.

Question: What about the growth inhibition [11, 16] of the same molecule?
Answer: The growth inhibition was -7%.

Question: What about the growth inhibition ([11]; at 11.0 µM) of the same molecule?
Answer: The growth inhibition was 94% (active).

Question: What about the growth inhibition ([11]; at 33.0 µM) of the same molecule?
Answer: The growth inhibition was 91% (active).

Question: And the growth inhibition [11, 17]?
Answer: The growth inhibition was 86% (active).

Question: What about the growth inhibition ([11]; at 50.0 µM) of the same molecule?
Answer: Its growth inhibition is 76.2% (active).

Question: And the growth inhibition ([11]; at 100.0 µM)?
Answer: Its growth inhibition is 76% (active).

Question: And the growth inhibition ([12]; at 1.2 µM)?
Answer: Its growth inhibition is -28%.

Question: And the growth inhibition ([12]; at 3.7 µM)?
Answer: Its growth inhibition is -18%.

Question: And the growth inhibition ([12]; at 11.0 µM)?
Answer: Its growth inhibition is 92% (active).

Question: And the growth inhibition ([12]; at 33.0 µM)?
Answer: Its growth inhibition is 92% (active).

Question: And the growth inhibition ([12]; at 100.0 µM)?
Answer: The growth inhibition was 83% (active).

Question: And the growth inhibition ([13]; at 1.2 µM)?
Answer: Its growth inhibition is -26%.

Question: And the growth inhibition ([13]; at 3.7 µM)?
Answer: The growth inhibition was -15%.

Question: What about the growth inhibition ([13]; at 11.0 µM) of the same molecule?
Answer: Its growth inhibition is 90% (active).

Question: And the growth inhibition ([13]; at 33.0 µM)?
Answer: The growth inhibition was 91% (active).

Question: And the growth inhibition ([13]; at 100.0 µM)?
Answer: Its growth inhibition is 79% (active).

Question: What about the growth inhibition [14, 16] of the same molecule?
Answer: The growth inhibition was 33%.

Question: And the growth inhibition [14, 17]?
Answer: The growth inhibition was 98% (active).

Question: What about the growth inhibition ([14]; at 50.0 µM) of the same molecule?
Answer: The growth inhibition was 77.7% (active).

Question: What about the growth inhibition ([15]; at 1.2 µM) of the same molecule?
Answer: The growth inhibition was -3%.

Question: And the growth inhibition ([15]; at 3.7 µM)?
Answer: The growth inhibition was 18%.

Question: And the growth inhibition ([15]; at 11.0 µM)?
Answer: The growth inhibition was 95% (active).

Question: What about the growth inhibition ([15]; at 33.0 µM) of the same molecule?
Answer: Its growth inhibition is 91% (active).

Question: And the growth inhibition ([15]; at 100.0 µM)?
Answer: The growth inhibition was 79% (active).
